# The supplement of paper PMC6279402
# Structures can show the parent of a compound that is named as a salt. ± gives the standard deviation of the averaged measurements.
# Tested on: A549
# Assay: relative viability (normalised to negative control = 1, bortezomib = 0) (fraction); higher = less cytotoxic
# Settings: inflammatory serum-free RHB-A with cytokines + LPS, 5 d + 24 h CellTiter-Blue
# [1] = compound 30 nM, GSK126 pretreatment: 5 uM GSK126
# [2] = compound 30 nM, GSK126 pretreatment: none (vehicle)
# [3] = compound 300 nM, GSK126 pretreatment: 5 uM GSK126
# [4] = compound 300 nM, GSK126 pretreatment: none (vehicle)
Compound,relative viability [1],relative viability [2],relative viability [3],relative viability [4]
CN1CC[C@H](c2c(O)cc(O)c3c(=O)cc(-c4ccccc4Cl)oc23)[C@H](O)C1 [Flavopiridol hydrochloride],0.774 ± 0.011,0.785 ± 0.025,0.00358 ± 0.0037,0.00865 ± 0.0022
COc1cccc2cc(-c3nc(C4CCC(C(=O)O)CC4)n4ncnc(N)c34)[nH]c12 (centres undefined),0.815 ± 0.016,0.797 ± 0.045,0.588 ± 0.07,0.718 ± 0.055
Cc1ccc(-c2cc(C(F)(F)F)nn2-c2ccc(S(N)(=O)=O)cc2)cc1 [Celecoxib],0.842 ± 0.065,0.787 ± 0.09,0.783 ± 0.13,0.908 ± 0.14
O=C(Nc1cccc(Cl)c1)Nc1ncc(CCNc2ncnc3ccsc23)s1 [SNS-314 Mesylate],0.763 ± 0.13,0.639 ± 0.054,0.689 ± 0.16,0.505 ± 0.1
C#CCC(Cc1cnc2nc(N)nc(N)c2n1)c1ccc(C(=O)N[C@@H](CCC(=O)O)C(=O)O)cc1 (some centres undefined) [pralatrexate],0.878 ± 0.027,0.859 ± 0.075,0.765 ± 0.068,0.896 ± 0.06
NC(=O)c1ccc(-c2nc(-c3ccccn3)c(-c3ccc4c(c3)OCO4)[nH]2)cc1,0.825 ± 0.08,0.814 ± 0.1,0.817 ± 0.073,0.882 ± 0.1
CO[C@H]1C[C@@H]2CC[C@@H](C)[C@@](O)(O2)C(=O)C(=O)N2CCCC[C@H]2C(=O)O[C@H]([C@H](C)C[C@@H]2CC[C@@H](OP(C)(C)=O)[C@H](OC)C2)CC(=O)[C@H](C)/C=C(\C)[C@@H](O)[C@@H](OC)C(=O)[C@H](C)C[C@H](C)/C=C/C=C/C=C/1C [Deforolimus(MK-8669)],0.574 ± 0.039,0.591 ± 0.02,0.548 ± 0.03,0.523 ± 0.041
CCS(=O)(=O)c1cccc(-c2cc(C(=O)NC3CCN(C)CC3)c(C)c3[nH]c4ncc(C)cc4c23)c1,0.702 ± 0.12,0.72 ± 0.058,0.553 ± 0.083,0.485 ± 0.031
COC(=O)c1ccc2c(C(=Nc3ccc(N(C)C(=O)CN4CCN(C)CC4)cc3)c3ccccc3)c(O)[nH]c2c1 [BIBF1120(Vargatef)],0.825 ± 0.044,0.812 ± 0.16,0.844 ± 0.13,1.01 ± 0.18
CNC(=O)c1cc(Oc2ccc(NC(=O)Nc3ccc(Cl)c(C(F)(F)F)c3)cc2)ccn1 [Sorafenib tosylate; Sorafenib; Sorafenib Tosylate],1.12 ± 0.089,1.04 ± 0.039,1.12 ± 0.18,1.1 ± 0.1
COc1ccc2c3n(c(=NC(=O)c4cccnc4)nc2c1OC)CCN3,0.7 ± 0.049,0.75 ± 0.044,0.578 ± 0.14,0.735 ± 0.031
CS(=O)(=O)c1ccc(C(=O)Nc2ccc(Cl)c(-c3ccccn3)c2)c(Cl)c1 [Vismodegib],0.993 ± 0.058,0.952 ± 0.12,1.05 ± 0.14,1.03 ± 0.074
CO[C@@H](C(=O)N1Cc2[nH]nc(NC(=O)c3ccc(N4CCN(C)CC4)cc3)c2C1)c1ccccc1,0.626 ± 0.07,0.622 ± 0.05,0.488 ± 0.032,0.504 ± 0.058
S=c1[nH]cnc2nc[nH]c12 [Mercaptopurine],0.9493 ± 0.0049,0.969 ± 0.053,0.958 ± 0.067,0.984 ± 0.011
CNC(=O)c1ccccc1Sc1ccc2c(/C=C/c3ccccn3)n[nH]c2c1,0.898 ± 0.013,0.875 ± 0.039,0.835 ± 0.13,0.891 ± 0.063
C[S+]([O-])c1ccc(-c2nc(-c3ccc(F)cc3)c(-c3ccncc3)[nH]2)cc1 (centres undefined),1.03 ± 0.22,0.902 ± 0.11,1.3 ± 0.14,1.14 ± 0.13
O=C1CCC(N2C(=O)c3ccccc3C2=O)C(=O)N1 (centres undefined),0.862 ± 0.17,0.862 ± 0.13,0.865 ± 0.06,0.87 ± 0.034
CCN(CC)CCNC(=O)c1c(C)[nH]c(/C=C2\C(=O)Nc3ccc(F)cc32)c1C [Sunitinib; Sunitinib Malate; Sunitinib (free base)],0.842 ± 0.03,0.832 ± 0.046,0.896 ± 0.067,0.939 ± 0.097
Cc1cnc(NC(=O)Nc2cc(Br)c(C)cc2OC[C@@H]2CNCCO2)cn1,0.539 ± 0.03,0.607 ± 0.081,0.414 ± 0.05,0.338 ± 0.028
Cc1cccc(-c2[nH]c(C(C)(C)C)nc2-c2ccc3nccnc3c2)n1,0.848 ± 0.048,0.828 ± 0.086,0.799 ± 0.036,0.887 ± 0.067
Cc1[nH]nc2ccc(-c3cncc(OC[C@@H](N)Cc4ccccc4)c3)cc12,0.871 ± 0.14,0.766 ± 0.094,0.17 ± 0.011,0.273 ± 0.056

Compound,relative viability [1],relative viability [2],relative viability [3],relative viability [4]
OCCn1cc(-c2cnc3nnn(Cc4ccc5ncccc5c4)c3n2)cn1,0.969 ± 0.045,0.9847 ± 0.0075,0.972 ± 0.058,0.9557 ± 0.0093
FC(F)c1nc2ccccc2n1-c1nc(N2CCOCC2)nc(N2CCOCC2)n1,0.684 ± 0.12,0.738 ± 0.044,0.321 ± 0.1,0.395 ± 0.033
C[C@@H](CN1CC(=O)NC(=O)C1)N1CC(=O)NC(=O)C1 [Dexrazoxone; Dexrazoxane],0.828 ± 0.054,0.832 ± 0.093,0.859 ± 0.048,0.908 ± 0.13
Cn1nnc2c(C(N)=O)ncn2c1=O [Temozolomide],0.831 ± 0.044,0.837 ± 0.029,0.828 ± 0.067,0.943 ± 0.061
O=C1NC(=O)/C(=C/c2ccc3nccc(-c4ccncc4)c3c2)S1,0.83 ± 0.1,0.85 ± 0.088,0.747 ± 0.067,0.72 ± 0.029
CO[C@H](C(=O)[C@@H](O)[C@@H](C)O)[C@@H]1Cc2cc3cc(O[C@H]4C[C@@H](O[C@H]5C[C@@H](O)[C@H](O)[C@@H](C)O5)[C@H](O)[C@@H](C)O4)c(C)c(O)c3c(O)c2C(=O)[C@H]1O[C@H]1C[C@@H](O[C@H]2C[C@@H](O[C@H]3C[C@](C)(O)[C@H](O)[C@@H](C)O3)[C@@H](O)[C@@H](C)O2)[C@H](O)[C@@H](C)O1 [Plicamycin],0.1 ± 0.012,0.183 ± 0.058,0.00825 ± 0.00088,0.0263 ± 0.0054
c1ccc2c(-c3cnn4cc(-c5ccc(N6CCNCC6)cc5)cnc34)ccnc2c1,1.01 ± 0.16,0.961 ± 0.15,1.1 ± 0.067,1.13 ± 0.093
NC(=O)c1ccc(N(C(N)=O)c2c(F)cccc2F)nc1-c1ccc(F)cc1F,0.914 ± 0.11,0.873 ± 0.059,1.09 ± 0.055,0.995 ± 0.11
Clc1ccc(C(c2ccccc2Cl)C(Cl)Cl)cc1 (centres undefined),0.827 ± 0.1,0.804 ± 0.093,0.832 ± 0.16,0.983 ± 0.12
NC(N)=NC(N)=NCCc1ccccc1 [Phenformin hydrochloride],0.897 ± 0.13,0.864 ± 0.068,0.955 ± 0.058,0.966 ± 0.13
O=c1cc(N2CCOCC2)oc2c(-c3cccc4c3sc3ccccc34)cccc12,0.877 ± 0.026,0.869 ± 0.057,0.922 ± 0.055,0.919 ± 0.072
Cc1nc(N)sc1-c1ccnc(Nc2ccc(N3CCOCC3)cc2)n1,0.898 ± 0.061,0.913 ± 0.011,0.797 ± 0.1,0.72 ± 0.083
C[C@]12CC[C@H](O)CC1=CC[C@@H]1[C@@H]2CC[C@]2(C)C(c3cccnc3)=CC[C@@H]12 [Abiraterone],0.893 ± 0.12,0.869 ± 0.13,0.937 ± 0.15,1.03 ± 0.098
O=C(NOCC1CC1)c1ccc(F)c(F)c1Nc1ccc(I)cc1Cl,0.441 ± 0.038,0.55 ± 0.088,0.256 ± 0.014,0.312 ± 0.033
CCCS(=O)(=O)Nc1ccc(F)c(C(=O)c2c[nH]c3ncc(Cl)cc23)c1F,0.771 ± 0.062,0.725 ± 0.028,0.851 ± 0.19,1.02 ± 0.074
CN1CC[C@H](c2c(O)cc(O)c3c(=O)cc(-c4ccccc4Cl)oc23)[C@H](O)C1 [Flavopiridol (Alvocidib)],0.777 ± 0.11,0.771 ± 0.15,0.0118 ± 0.0013,0.0301 ± 0.0094
CCCS(=O)(=O)Nc1ccc(F)c(C(=O)c2c[nH]c3ncc(-c4ccc(Cl)cc4)cc23)c1F [vemurafenib],0.86 ± 0.082,0.848 ± 0.071,1 ± 0.051,1.02 ± 0.061
CNC(=O)c1cc(Oc2ccc(NC(=O)Nc3ccc(Cl)c(C(F)(F)F)c3)c(F)c2)ccn1 [Regorafenib; BAY 73-4506(Regorafenib)],0.913 ± 0.055,0.892 ± 0.016,1.02 ± 0.031,0.913 ± 0.014
CC(=O)Nc1nc(C)c(-c2ccc(Cl)c(S(=O)(=O)NCCO)c2)s1,0.61 ± 0.047,0.678 ± 0.015,0.487 ± 0.16,0.712 ± 0.052
N#CC(=C(/N)Sc1ccccc1N)/C(C#N)=C(/N)Sc1ccccc1N,0.835 ± 0.084,0.825 ± 0.11,0.61 ± 0.084,0.684 ± 0.12
